# Measurements: PubChem BioAssay (NCATS)
# Results filed as inconclusive are left out. Entries that show only a call come without a potency. Calls of active or inactive are those of the source. The call rests on the fitted dose curve; in most records, active means well fitted cell-killing curve with a large enough effect; inconclusive means small, poorly fitted or top-dose-only effect; inactive means no such curve, though single readings can be large or run the other way.
# Experiment: qHTS of pediatric cancer cell lines to identify multiple opportunities for drug repurposing: Primary screen for Rh41 cells (AID 1347108); further: nearly all actives have a fitted effect of over 70% in size
# Details: Rh41 rhabdomyosarcoma viability, CellTiter-Glo luminescence, 48 h; series mostly up to 46 µM
# Source text: Drug repurposing or repositioning has been offered as a strategy for drug development in oncology programs. This approach has special potential for childhood cancers and other rare or orphan diseases, where the expected return on new drug development has been a disincentive to pharmaceuticals. […] In this project we exploit the poly-pharmacology of drugs to discover new indications via phenotypic screening of a panel of 19 well-characterized cell lines derived from solid tumors seen in children and adolescents. The goal is to identify approved drugs with previously unrecognized anticancer properties that has the potential to reveal new mechanisms and biological processes involved in carcinogenesis or drug resistance. We employed a titration-based paradigm (quantitative high-throughput screening or qHTS), where all compounds were tested at multiple concentrations for their effect on cell viability. Concentration-response curves (CRCs) were derived directly from the primary screen, and both potency and efficacy values were used to identify compounds with robust bioactivity profiles. We screened the NIH Chemical Genomics Center (NCGC) Pharmaceutical Collection (NPC) and Mechanism Interrogation Plate (MIPE) small molecule collections of approved and investigational compounds against these cell lines; and measured metabolically active cells after 48 hours of compound treatment as a proxy for cell viability. […] Assay Submitter: Nathalia J. Martinez, National Center for Advancing Translational Sciences, National Institutes of Health, Rockville, MD, USA; email: natalia.martinez@nih.gov Shen, M et al. Quantitative high-throughput phenotypic screening of pediatric cancer cell lines identifies multiple opportunities for drug repurposing. Oncotarget 2017 Dec 19;9(4):4758-4772. PMID 29435139.
# The cells were obtained from University of North Carolina (UNC), Pediatric Preclinical Testing Program (PPT), and Coriell Institute (CI). qHTS cell viability assay: Cells were assayed in growth media at a density of 500-1,000 cells/well. Five microliters of cells were dispensed into 1,536-well, white, solid-bottom, TC-treated plates (Greiner Bio One) using a multidrop dispenser and incubated at 37 degrees C, 5% CO2, under a humidified atmosphere for 5 hours. Twenty-three nanoliters of compounds and controls (neutral control DMSO or positive control bortezomib at final concentration of 2.3 µM) were subsequently transferred by Kalypsys pintool. For primary screens, the MIPE collection was tested at 11-point dilutions (final concentrations range from 0.78 nM to 46 µM) and the NPC collection at 8-point dilutions (final concentrations range from 0.59 nM to 46 µM). Compounds tested in follow-up screens were assayed at 11-point dilutions. Cells were incubated for 48 hours, followed by addition of 3 µL of CellTiter-Glo (Promega). After a 15 min incubation at room temperature, samples were analyzed for luminescence intensity using a ViewLux High-throughput CCD imager equipped with clear filters.
# Potency means the concentration at half of the fitted maximal effect.
row,SMILES,Potency
1,CC[C@H](O)C(C[C@H](C)N(C)C)(c1ccccc1)c1ccccc1,44100 nM (active)
2,CCC1(c2cccc(O)c2)CCCCN(C)C1 (stereo not given),inactive
3,COc1ccc(CN2CCNCC2)c(OC)c1OC,inactive
4,C=CCOC(Cn1ccnc1)c1ccc(Cl)cc1Cl (stereo not given),inactive
5,CCOC(=O)c1cncn1C(C)c1ccccc1 (stereo not given),inactive
6,C[C@]12CC[C@H]3[C@@H](CCC4=CC(=O)CC[C@@H]43)[C@@H]1CC[C@@H]2O,inactive
7,O=C(O)Cc1ccccc1,inactive
8,CCOC(=O)C(c1c(O)c2ccccc2oc1=O)c1c(O)c2ccccc2oc1=O,inactive
9,Cc1cccc(Cc2cnc[nH]2)c1C,inactive
10,c1ccc2nc(N3CCNCC3)ccc2c1,inactive
11,CC(C)C(Br)C(=O)NC(N)=O (stereo not given),inactive
12,C[N+]1(CCC(C(N)=O)(c2ccccc2)c2ccccc2)CCCCC1,inactive
13,C[C@]12CC[C@H]3[C@@H](CCC4=CC(=O)CC[C@@]43C)[C@@H]1CC[C@@H]2C(=O)O,inactive
14,C[C@]12C=CC(=O)C=C1CC[C@@H]1[C@@H]2CC[C@@]2(C)[C@H]1CC[C@]2(C)O,inactive
15,OC(c1ccccc1)(c1ccccc1)C1CCNCC1,inactive
16,O=c1[nH]c2cc(Cl)ccc2n1C1CCNCC1,inactive
17,Cc1ccc(N=CN(C)C=Nc2ccc(C)cc2C)c(C)c1,inactive
18,COc1ccc(C(=O)N2CCCC2=O)cc1,inactive
19,CCS(=O)(=O)C(C)(C)S(=O)(=O)CC,inactive
20,CCC(=O)O[C@H]1CC[C@H]2[C@@H]3CCC4=CC(=O)CC[C@]4(C)[C@H]3CC[C@]12C,inactive

row,SMILES,Potency
1,CCCC[N+]1(C)[C@@H]2CC(OC(=O)[C@H](CO)c3ccccc3)C[C@H]1[C@@H]1O[C@@H]12 (stereo not given in full),inactive
2,CC(C)=CCN1CC[C@@]2(C)c3cc(O)ccc3C[C@@H]1[C@@H]2C,inactive
3,C=CC[C@]1(O)CC[C@H]2[C@@H]3CCC4=CC(=O)CCC4=C3C=C[C@@]21C,inactive
4,C[C@@H]1CN(C2CCC(C#N)(c3ccc(F)cc3)CC2)CC[C@]1(C(=O)O)c1ccccc1 (stereo not given in full),inactive
5,O=C(N[C@@H]1N=C(c2ccccc2F)c2cccc3c2N(CC3)C1=O)c1cc2ccccc2[nH]1,inactive
6,O=C(CBr)Nc1ccc(Cl)cc1C(=O)c1ccccc1F,inactive
7,CC1COC2(c3ccccc3Cl)c3cc(Cl)ccc3NC(=O)CN12 (stereo not given),inactive
8,CC[n+]1c(-c2ccccc2)c2cc(N)ccc2c2ccc(N)cc21,3350 nM (active)
9,CC1N=C(N)OC1c1ccccc1 (stereo not given),inactive
10,Cc1ccc([N+](=O)[O-])[c]2c1[O][Hg]2,668 nM (active)
11,Oc1c(Br)cc(Br)cc1Br,inactive
12,CN(C)C(=S)SSC(=S)N(C)C,211 nM (active)
13,O=c1n(Cl)c(=O)n(Cl)c(=O)n1Cl,inactive
14,CC(C)NCC(O)c1ccc(N)c(C#N)c1 (stereo not given),inactive
15,Nc1ccc(Cl)cc1C(=O)c1ccccc1F,inactive
16,CCN1CCCC1CNC(=O)C(O)(c1ccccc1)c1ccccc1 (stereo not given),inactive
17,CCOP(=S)(OCC)O/N=C(\C#N)c1ccccc1,inactive
18,COc1ccc2[nH]cc(CCN(C(C)C)C(C)C)c2c1,inactive
19,CCC1(CC)C(=O)NC(=O)NC1=O,inactive
20,CC(Cc1ccccc1)NCc1ccccc1Cl (stereo not given),inactive
